High-throughput results from PubChem.
A selection: hits, their analogues and other compounds. The true share with any hit is near 0.31%.
TRPML1 agonist = human mucolipin-1 channel agonism | 0.12% of 410,000 active | Q9GZU1 | AID 624414 | TRPML1-expressing cells, Ca2+ dye fluorescence, FDSS | activation, % (no concentration beside the values); in the data active means activation above about 50%; inconclusive means mostly about 30% to 49%; further: 0% is about no effect
Target sequence (Q9GZU1 whole entry, looked up): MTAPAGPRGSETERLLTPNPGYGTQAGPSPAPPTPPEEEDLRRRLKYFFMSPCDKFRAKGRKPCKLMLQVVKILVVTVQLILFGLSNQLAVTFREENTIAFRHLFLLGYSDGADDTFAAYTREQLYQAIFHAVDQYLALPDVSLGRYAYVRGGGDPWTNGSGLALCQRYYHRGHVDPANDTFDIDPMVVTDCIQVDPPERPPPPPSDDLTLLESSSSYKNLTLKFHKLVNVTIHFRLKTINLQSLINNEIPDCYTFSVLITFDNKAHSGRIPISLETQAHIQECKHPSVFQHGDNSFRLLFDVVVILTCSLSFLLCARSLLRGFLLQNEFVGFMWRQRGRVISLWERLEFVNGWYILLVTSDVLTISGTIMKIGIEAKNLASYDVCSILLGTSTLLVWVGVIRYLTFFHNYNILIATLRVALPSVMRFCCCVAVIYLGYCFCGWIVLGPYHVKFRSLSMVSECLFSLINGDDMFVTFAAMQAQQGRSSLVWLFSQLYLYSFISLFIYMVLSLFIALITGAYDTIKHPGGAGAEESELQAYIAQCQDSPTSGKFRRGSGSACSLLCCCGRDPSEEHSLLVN
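Kinetic FDSS Ca2+ read in Tet-induced TRPML1-DL cells (ABD Ca8 dye plus quencher, 45-90 min RT loading): baseline, then compound, then 110 s agonist window; EC80 agonist 54-4 at 4uM final added afterwards for a 110 s antagonist window.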
TRPV1 PAM = human TRPV1 potentiation. Q8NER1. TRPV1-expressing cells, Fluo-8 calcium influx, capsaicin EC20 potentiation. potentiation, % at 8.33 µM. 0.02% of 320,000 active; in the data active means potentiation above about 80%; inconclusive means between about 30% and that limit; further: 0% is about no effect
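TRPV1-expressing cells were cultured overnight at 35.5C and loaded with Fluo-8 calcium dye for 40 to 90 min at room temperature. After a 10 s baseline, compound was added and calcium influx was read kinetically for 3 min (ex 480/em 520 nm).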
TRPML1 inh = human mucolipin-1 channel inhibition | activity change, negative = inhibition, % (concentration not given with the values) | AID 624415 | TRPML1-inducible cells, Ca2+ dye fluorescence, FDSS; hits give low values; inhibition of EC80 agonist-evoked calcium signal | 0.02% of 390,000 active | Q9GZU1; in the data active means activity change below about -50%; inconclusive means between about -30% and that limit;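 further: stimulus is agonist 54-4 at its EC80 concentration; on the % scale 0 is the no-effect control and ±100 the full control effect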
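TRPML1-DL cells, Tet-induced overnight (~16 h, 37 °C) at 1,500 cells/well, were loaded with Ca8 no-wash dye plus quencher for 45-90 min at room temperature. Compounds were pinned during FDSS kinetic reading; agonist 54-4 at EC80 (4 uM final) then added.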
TRPV1 ag = activates the human vanilloid receptor TRPV1; 0.19% of 320,000 active; activation, % at 8.33 µM; AID 540275; TRPV1-expressing cells, Fluo-8 calcium influx, agonist mode; in the data active means activation above about 80%; inconclusive means between about 30% and that limit; further: 0% is about no effect
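TRPV1-expressing cells were cultured overnight at 35.5C and loaded with Fluo-8 calcium dye for 40 to 90 min at room temperature. After a 10 s baseline, compound was added and calcium influx was read kinetically for 3 min (ex 480/em 520 nm).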
The depositor's hits bear a star; ? = inconclusive; · = no result shown; ! = not active in a repeat.

SMILES | TRPML1 agonist | TRPV1 PAM | TRPML1 inh | TRPV1 ag
CC1CCN(C(=O)c2ccccc2NC(=O)Nc2ccccc2)CC1 | 0.3 | 12.5 | -5.2 | -0.8
Cc1nc(N2CCCCC2)c2c(C)c(C(=O)Nc3cccc(C(F)(F)F)c3)sc2n1 | 0.8 | 26.0 | 20.4 | -15.1
COc1ccc(OC)c(S(=O)(=O)NCC(=O)NC2CCCCCC2)c1 | -0.4 | -4.4 | 3.1 | 1.0
CCOC(=O)c1ccc(NC(=O)N2CCN(Cc3cccc(F)c3)CC2)cc1 | 2.5 | 8.5 | -5.3 | 81.5*
O=c1[nH]c2ccc(NCc3ccc(-c4ccc(F)cc4)o3)cc2[nH]1 | -0.7 | · | 11.7 | ·
O=c1cc(-c2ccccc2)oc2cc(O)ccc12 | 1.6 | · | 4.5 | ·
Cc1ccc2nc(-c3ccc(C)c(NC(=O)COc4ccccc4Cl)c3)oc2c1 | -0.3 | · | · | ·
Nc1ccc2c3c(cccc13)C(=O)N(c1ccccc1)C2=O | 93.6* | 1.9 | -3.4 | -2.1
Cc1nnc(NC(=O)c2sc3nc(-c4cccs4)cc(C(F)(F)F)c3c2N)s1 | 51.8* | 1.2 | 19.2 | 17.9
CN(Cc1ccccc1)C(c1cc2ccccc2o1)c1nnnn1C(C)(C)C (centres undefined) | -0.1 | · | · | ·
Cc1ccc(CNC(=O)CSCc2ccc(F)cc2)cc1 | 1.0 | -10.1 | -1.6 | 80.6*
COc1ccc(C2C=C(c3ccc(Cl)cc3)Nc3nc(-c4ccc(Cl)cc4)nn32)cc1 (centres undefined) | 8.3 | · | 12.2 | ·
O=C(Nc1cccnc1)c1ccc(N2CCCC2)c([N+](=O)[O-])c1 | -0.5 | -16.9 | 9.0 | 84.4*
COc1ccc(C2C(C(=O)c3cccs3)=C(O)C(=O)N2c2nnc(C)s2)cc1OC (centres undefined) | 19.6 | -21.8 | -10.7 | 28.0
CCOC(=O)CC1C(=O)NCCN1c1nc2ccc(C)cn2c(=O)c1/C=C1\SC(=S)N(C(C)CC)C1=O (centres undefined) | · | -4.6 | · | 138.9*
CC1CCN(S(=O)(=O)c2ccc(Cl)cc2)CC1 | 0.3 | -16.7 | -8.7 | 0.4
Cn1nc(CC(=O)Nc2ccc3c(c2)OCCO3)c2ccccc2c1=O | -1.0 | 81.2* | 30.0 | 4.1
Cc1cc2c(NC(=O)Nc3ccc(C(C)(C)C)cc3)cccc2nn1 | 0.4 | -5.9 | 11.8 | 113.7*
CCCN(CCC)C(=O)Cn1c(=O)n(-c2ccc(C)cc2)c(=O)c2ccc(C(=O)NCc3ccccc3Cl)cc21 | 3.1 | · | 9.9 | ·
CCOC(=O)[C@H]1[C@H]2COc3ccc(Cl)cc3[C@@H]2N2C(=O)c3ccc(Cl)cc3NC(=O)[C@@]12C | 0.9 | 0.2 | 22.9 | 87.2*
COC(=O)Cc1ccc(NC(=O)c2ccc(C(C)(C)C)cc2)cc1 | 5.6 | -11.1 | -6.0 | 81.4*
CN(C)c1ccc2c3c(cccc13)C(=O)N(c1ccccc1)C2=O | · | 2.4 | · | 1.5
Cc1ccc2[nH]c(=O)c3cc(C(=O)N4CCN(c5ccccc5F)CC4)sc3c2c1 | -0.2 | · | 37.2 | ·
Cc1ccc(NC(=O)CSc2nc(-c3ccccc3Cl)nc3cc(=O)[nH]n23)c(C)c1 | -0.3 | · | -10.6 | ·
O=C(/C=C/c1ccccc1)CC(O)(c1ccccc1)C(F)(F)C(F)F (centres undefined) | 59.4* | 7.5 | -5.5 | -0.6
SMILES | TRPML1 agonist | TRPV1 PAM | TRPML1 inh | TRPV1 ag
COc1ccc(C(=O)NNC(=S)NC(=O)c2cccs2)cc1 | 4.0 | 5.7 | -14.6 | 2.9
CCOC(=O)[C@H]1[C@H]2COc3ccc(Cl)cc3[C@@H]2N2C(=O)c3cc(OC)ccc3NC(=O)[C@@]12C | 1.8 | 11.9 | 1.6 | ?
CCN(CC)c1ccc(/C=C(/C#N)c2nc3ccc(C)cc3[nH]2)c(OC(C)C)c1 | -0.5 | -6.9 | -15.9 | 85.4*
CC(OC(=O)c1ccccc1OCCOc1ccccc1)C(=O)Nc1ccc(Br)cc1 (centres undefined) | -1.1 | · | · | ·
CC(C)(C)OC(=O)CNC(=O)c1[nH]cnc1C(=O)N[C@@H](Cc1ccccc1)C(=O)OC(C)(C)C | 1.0 | -20.2 | 32.1 | 82.0*
Cc1ccccc1C(=O)OCc1cc(=O)n2c(C)csc2n1 | 1.0 | · | 1.7 | ·
N#CC1=C(N)OC2=C(CC/C2=C\c2ccccc2)C1c1ccccc1 (centres undefined) | 55.3* | -7.1 | -8.3 | 2.7
CCCCn1cnc2c(SCc3ccccc3Cl)nc(N)nc21 | -1.1 | · | -3.2 | ·
Cn1ccc2c(N3CCCCC3)cc3c(c21)C1CCC3C1 (centres undefined) | 57.0* | · | -24.5 | ·
Nc1ccc(/C=C/c2nccc3ccccc23)cc1 | 3.2 | · | · | ·
CC(C)c1ccc(/C=N\NC(=O)c2ccc(Cn3cccn3)o2)cc1 | 1.8 | 8.2 | -11.7 | 82.3*
Cc1ccc(S(=O)(=O)N2C[C@H]3C(=O)C[C@@H](c4ccccc4)N(S(=O)(=O)c4ccc(C)cc4)[C@H]3C[C@H]2c2cccc3ccccc23)cc1 | 56.5* | · | -2.4 | ·
O=C(/C=C/c1ccccc1)CC(O)(c1ccccc1)C(F)(F)F (centres undefined) | 0.6 | 2.0 | -6.1 | 14.0
CS(=O)(=O)N1CCc2cc(C(=O)Nc3ccc(Br)cc3)ccc21 | 1.0 | -6.7 | ? | 88.2*
Cc1ccc(C(=O)NNC(=S)NC(=O)c2ccccc2)cc1 | -0.2 | · | -12.3 | ·
COc1cc(OC)c(NC(=O)C(C)n2nc(-c3ccc(C)c(C)c3)ccc2=O)cc1Cl (centres undefined) | 0.2 | · | -10.0 | ·
Cc1ccccc1C(=O)Nc1ccccc1C(=O)N1CCC(C)CC1 | 53.5* | 0.5 | -11.7 | 1.4
CN(C)C=Nc1c(Br)cc(Br)c2nonc12 | 61.8* | -9.1 | -5.7 | ?
CCOC(=O)c1cnc2ccc(OC)cc2c1NCCc1ccccc1 | 2.9 | · | 55.5 | ·
Cc1c(C(=O)N2CCCC2)c(S(=O)(=O)NCCc2ccccc2)c(C)n1C | -1.0 | -3.7 | 4.9 | 3.3
O=C(CN1CCCN(Cc2ccc(F)cc2)S1(=O)=O)NCc1ccccc1Cl | 1.7 | · | 40.2 | ·
Cc1ccc(NC(=O)c2cc3c(-c4ccccc4)nn(-c4ccccc4)c3s2)cc1 | 1.8 | · | -8.1 | ·
O=C(CSc1nnc2n(C3CCCC3)c(=O)c3ccccc3n12)N1CCCCCC1 | 2.2 | -17.1 | 36.8 | ?
Cc1nc(N2CCCCC2)c2c(C)c(C(=O)Nc3ccccc3C(F)(F)F)sc2n1 | 1.3 | -20.9 | 4.4 | 89.5*
COc1ccccc1N1N=C(c2ccc([N+](=O)[O-])cc2)CC1c1ccccc1 (centres undefined) | 69.3* | 8.8 | -16.5 | 5.9
SMILES | TRPML1 agonist | TRPV1 PAM | TRPML1 inh | TRPV1 ag
Cc1ccc(C(C)C)c(OCC(=O)NCC2(N3CCOCC3)CCCCC2)c1 | 75.5* | · | -19.9 | ·
CC(C)(C)c1ccc(C(=O)Nc2cccnc2)cc1 | 0.2 | 7.1 | -7.6 | 94.5*
CC(=O)Oc1ccc(C2=NN(c3ccccc3)C(c3ccccc3)C2)cc1 (centres undefined) | 2.0 | 11.8 | -6.2 | 2.1
Cc1ccsc1CCN1C(=O)N(c2ccccc2)C(=O)C1CC(=O)Nc1ccc(Cl)cc1 (centres undefined) | 2.7 | · | -6.8 | ·
CCN(CC)CCCNC(=O)Cn1nc(N2CCN(c3ccccc3OC)CC2)ccc1=O | 0.5 | · | 14.6 | ·
Cc1cc(C)c(NC(=O)CCS(=O)(=O)c2cc3c(cc2Cl)NC(=O)CO3)c(C)c1 | 0.8 | · | 2.4 | ·
